# Source: ChEMBL document CHEMBL3988442, “University of Dundee, Small-Polar-MMV Screening Library” (2021)
# Among all 48,000 compounds or so, about 13,000 (27%) showed an effect of 50% or more. The list shows a part of the results.
# System: Wolbachia pipientis
# Test: Anti-Wolbachia Cell-Based Screen
# Format: functional
# Set-up: scale not given: in the data most compounds retested in dose-response had high values
# Conditions: 5 µM
row,SMILES,Percent Effect
1,CN1CCC(N2CCC[C@H]2c2nc(-c3cncnc3N)no2)CC1,-6.986%
2,CCc1ncc(CN(C)C2CCN(C(C)C)CC2)cn1.O=C(O)CC(O)(CC(=O)O)C(=O)O,161.6%
3,CCC(C)(CC(=O)OC)NCc1c(C)noc1C (stereo not drawn),-10.12%
4,CN(C)CCn1c2c(ccc1=O)CC(NCc1cccnc1)CC2.O=C(O)C(F)(F)F.O=C(O)C(F)(F)F.O=C(O)C(F)(F)F (stereo not drawn),-9.426%
5,COC(C)(C)c1noc(C2(C#N)CCCC2)n1,-17.37%
6,Clc1ccc(CN2CCCC(Cn3cncn3)C2)c2ncccc12 (stereo not drawn),-4.031%
7,COc1ccc(Cc2ncc3c(n2)CN(C(=O)CN(C)C)C3)cc1,-15.7%
8,Cc1occc1C(=O)NCC(=O)NCCOc1cccc(Cl)c1,23.6%
9,O=S(=O)(NCC1(O)CCOc2ccccc21)c1cccs1 (stereo not drawn),-3.854%
10,CCc1nnsc1C(=O)NCc1c(C)nn(CCOC)c1C,22.53%
11,CCC(NS(=O)(=O)N1CCOCC1)c1ccccc1OC (stereo not drawn),-7.282%
12,COCCN1C[C@@H](C)[C@@]2(COCCN(C(=O)c3cnc(C)cn3)C2)C1.O=C(O)C(F)(F)F,-26.1%
13,Cc1nc(CN(C)C(=O)Nc2cccc(C)c2C)no1,98.94%
14,COc1ccc(C2CCCN2S(=O)(=O)c2cc(F)ccc2F)cc1 (stereo not drawn),118.1%
15,COCCc1ncc(CN2CCC(Oc3ccccc3C)CC2)cn1,2.53%
16,O=C(Cc1ccco1)N1C[C@H]2CCC[C@@]2(COCC2CC2)C1,4.43%
17,CCN(CC)C(=O)CCCNC(=O)Cc1nc(-c2ccco2)oc1C,-23.46%
18,Cc1ccc(F)cc1S(=O)(=O)N(C)CC(N)=O,2.56%
19,CN(Cc1nnc2n1CCC2)C(=O)c1ccc(=O)n(C)n1,-6.286%
20,O=C(c1cnc(-c2ccccc2)s1)N1CCOC2(CCCC2)C1,-9.958%
21,CCc1nc(CNC2CCN(c3ccc(OC)cc3)CC2)cs1,-5.711%
22,Cc1ccc2c(c1)[C@@H](CC(=O)N(C)C)CCO2,103.2%

row,SMILES,Percent Effect
1,CCNc1cc2c(nn1)CCN(C(=O)CCc1c(C)noc1C)C2,85.75%
2,O=C(NCC1CC1)C1CN(C(=O)c2ccnnc2)CC12CCOCC2 (stereo not drawn),-9.874%
3,CCCN1CCC(CNC(=O)C2(c3cc(C)cc(C)c3)CCC2)C1 (stereo not drawn),132%
4,Cc1ccc2oc(CNC(C)c3nnc4n3CCCC4)cc2c1 (stereo not drawn),-13.95%
5,O=C(c1cc(C2CC2)[nH]n1)N1CCN(Cc2ccc(Cl)cc2)CC1,91.65%
6,CCO[C@H]1CO[C@@]2(CCCN(Cc3scnc3C)C2)C1.O=C(O)C(F)(F)F,114.2%
7,Cc1ccc2c(c1)OCCCC2NCc1nnc2n1CCCCC2 (stereo not drawn),-3.349%
8,CCNC(=O)NCC(CC)(OC)c1ccccc1 (stereo not drawn),2.354%
9,CN(C)C(=O)N1CC2(CCN(CC3CC3)CC2)c2cc(F)ccc21.O=C(O)C(F)(F)F,-28.12%
10,CN1CCC(c2cccc(CCC(=O)NCC(N)=O)n2)CC1,102.3%
11,CCN1CCN(C2CCN(Cc3nc4ccccc4o3)CC2)C1=O,-0.2621%
12,CCc1nc(CC)n(CC(=O)N(CC)CC)n1,-1.582%
13,O=C(O)C1(Cc2cc(-c3ccc(F)cc3)no2)CCOCC1,104.3%
14,Cc1nc2cc(O)nn2c(C)c1CCC(=O)NCCc1ccccc1,85.91%
15,COc1ccc(C(=O)N2CCC3(CC2)c2ccccc2[C@@H](N)[C@@H]3O)cc1,-1.286%
16,O=C1CC(c2cccs2)c2snc(C(=O)O)c2N1 (stereo not drawn),12.4%
17,CC(=O)N1CCN(C2CCc3ccccc32)CC1 (stereo not drawn),10.52%
18,Cn1cc(CN2CC[C@H]3OCC[C@@H](C(=O)N4CCCCO4)[C@@H]3C2)cn1,16.39%
19,COc1cccc(N2CCN(C(=O)C(O)c3cccc(Cl)c3)CC2=O)c1 (stereo not drawn),-25.1%
20,CN(C)C1(C(=O)NC2CCC(Oc3ccccc3C#N)CC2)CCC1 (stereo not drawn),-18.62%
21,COCC(=O)NCc1ccc(-c2ccccc2C(=O)O)cn1,123.3614%
22,CCc1nc(-c2cncnc2C2CCCNC2)no1.Cl (stereo not drawn),115.3%

row,SMILES,Percent Effect
1,Cc1nc2c(c(C)c1CC(=O)NC(C)c1ccccc1)c(=O)[nH]n2C (stereo not drawn),-24.46%
2,CC(C)S(=O)(=O)c1ccccc1C(=O)NCC1Cc2ccccc2O1 (stereo not drawn),-14.53%
3,CC(C)(C)OC(=O)N1CSC[C@@H]1C(=O)NCc1cccc(C#N)c1,-10.68%
4,CN(C)c1cnn(CC(=O)N2CCCCCC2)c(=O)c1,2.501%
5,Cc1cccc(Cn2ccc(NS(C)(=O)=O)n2)c1,-2.498%
6,Cc1ccnc(C2(C)CCCN2S(=O)(=O)c2cccnc2)n1 (stereo not drawn),132.4%
7,CN(Cc1nnc2n1CCC2)C(=O)NCCc1ccc2c(c1)OCO2,2.683%
8,COc1cc(F)ccc1N1CCN(Cc2nnc(C3CC3)o2)CC1,-5.388%
9,CC(C)Nc1nc2c(c(NC3CC3)n1)CN(C(=O)c1ccncc1)CC2,1.63%
10,CC(=O)N1CCc2c(nc(-c3cccnc3)nc2N(C)CC(O)CO)C1 (stereo not drawn),-2.171%
11,CCn1nnc2c1C(COC)CN(C(=O)Cc1cccs1)C2 (stereo not drawn),-3.417%
12,NC(=O)C1(CCCc2cccnc2)CCCN(c2ncccn2)C1 (stereo not drawn),-4.242%
13,CCOCc1ncn2c1CN(C(=O)c1ccoc1)CC2,-9.138%
14,Cc1nnc(NCc2cccc(OCC3CCCO3)c2)c(C#N)c1C (stereo not drawn),98.93%
15,Cc1cc(C)c(CNC(=O)NCc2nnc3n2CCC3)c(=O)[nH]1,8.689%
16,CSCC(C)(O)CNc1cccc(F)c1C#N (stereo not drawn),-5.996%
17,Cc1cc(-c2nn(C)c(Cl)c2CN2CC[C@H](CO)[C@@H](O)C2)no1,35.82%
18,CC(C)OCc1ccccc1CNC(=O)C(C)S(=O)(=O)C(C)C (stereo not drawn),93.94%
19,CCC(CO)N(Cc1cccc(-n2cccn2)c1)Cc1ccccn1 (stereo not drawn),-1.98%
20,CCN(Cc1ccncc1)C(=O)c1cn(CCCc2ccccc2)nn1,-1.571%
21,Fc1ccc2[nH]c(C3CCCN3CCCn3cccn3)nc2c1 (stereo not drawn),-31.47%
22,COc1ccc2c(c1)CCN(Cc1cscn1)CC2,-16.58%

row,SMILES,Percent Effect
1,CC(=O)N1CC[C@@]2(O)CCCC[C@H]2[C@@H]1c1ccccc1,132.1%
2,CN(CCc1ccccc1)Cc1cc(C(=O)N2CCSCC2)no1,-17.09%
3,CC(=O)N1Cc2ccnn2CC(C(=O)NCc2cccnc2)C1.O=C(O)C(F)(F)F (stereo not drawn),105.9%
4,Cc1ccc(O)c(C(=O)N2CCOCC2c2c(C)nn(C)c2C)c1 (stereo not drawn),110.1%
5,CC[C@@H](c1ccccc1)n1c(C2CC2)n[nH]c1=O,115.6%
6,Cc1cccc(CN(C)Cc2nc3c(cnn3C)c(=O)[nH]2)c1,-4.984%
7,CC(C)N1CC(c2ncc(-c3ccc4c(c3)OCCO4)[nH]2)CC1=O (stereo not drawn),5.292%
8,COc1ccc(C(=O)N2CCC(Nc3cccnn3)CC2)cn1,104%
9,O=C(C1CC1)N1CCN(c2ccc(-n3cncn3)nn2)CC1,7.785%
10,NC(=O)CN1CCCN(C(=O)c2ccn(-c3ccc(F)cc3)n2)CC1,9.69%
11,O=C(O)C(F)(F)F.O=C([C@@H]1CCO[C@@H]2CCN(CCc3ccccc3)C[C@@H]21)N1CCCC1,117.3%
12,Cc1ccc(CN2CCc3c(CN4CCCC4)n[nH]c3C2)s1.O=C(O)C(F)(F)F.O=C(O)C(F)(F)F,-6.492%
13,COc1ccccc1CN1CC[C@H](c2nnc(-c3cncn3C)o2)C1,-5.308%
14,COCCN(Cc1cccs1)C(=O)C1CCCN(C(N)=O)C1 (stereo not drawn),11.05%
15,COc1cccc(CC(=O)NCc2cnc(C)nc2C2CCCN2C)c1 (stereo not drawn),116.5%
16,Cc1cc2n(n1)CC(CNCCc1cnn(C)c1)CN2 (stereo not drawn),-15.02%
17,Cc1cccc(CN2CCCC(c3nccs3)C2)n1 (stereo not drawn),160.1%
18,CCOc1ncccc1C(=O)N1CC=C(c2ccc(O)cc2)CC1,32.78%
19,Cn1cc(CNC(=O)C2COCC(=O)N2Cc2ccccc2)cn1 (stereo not drawn),-3.917%
20,CCN1CC(C(=O)NCc2cccnc2-n2cccn2)CC1=O (stereo not drawn),124.7%
21,CCCN(CC(=O)OC)S(=O)(=O)c1cnc2c(c1)c(C)nn2C,9.963%
22,CCc1cnc(CN(C)C2CCN(CCn3cc(C#N)cn3)C2)o1 (stereo not drawn),85.15%

row,SMILES,Percent Effect
1,COc1ccc(C(=O)NCCCC2(C3OCCO3)CCOCC2)cc1,0.9631%
2,COCCN1CCCC(c2ncc(C(=O)N3CCOCC3)c(C)n2)C1 (stereo not drawn),169%
3,Cc1nc(NS(=O)(=O)c2cc(C)c(Br)cc2C)no1,12.58%
4,CC(C)CC(O)C1CCN(C(=O)c2ccc(C(F)(F)F)nc2O)CC1 (stereo not drawn),-33.24%
5,CCn1cnnc1CNC(=O)N(C)Cc1cccc(Cl)c1Cl,-4.031%
6,CCCC1C=CCN1C(=O)c1cc(COc2ccccc2)[nH]n1 (stereo not drawn),130%
7,O=C(NCCOc1ccc2c(c1)CCC2)N1CCS(=O)(=O)CC1,35.32%
8,Cc1cc(NC(=O)N2CCN(c3nc(C)c(C)s3)CC2)no1,-7.587%
9,CCC(CNC(=O)c1ccccc1OC)N1CCc2ccccc2C1 (stereo not drawn),13.81%
10,Cc1cccc(CN2CCC(c3nnc(-c4scnc4C)o3)CC2)c1,109.5%
11,CCSCCNC(=O)C(c1cccc(C)c1)N(C)C (stereo not drawn),-29.39%
12,O=C(NCc1ccccc1)[C@@H]1Cc2[nH]cnc2CN1CC1CC1,2.59%
13,Cc1ccc(O)c(C(=O)N2CCC(CN3CCCCCC3)CC2)c1,5.424%
14,N#CC(NC(=O)CS(=O)(=O)C1CCCC1)c1ccc(F)cc1F (stereo not drawn),10.46%
15,Cc1noc(C(C)C)c1C(=O)NCc1cc(F)cc(F)c1,-8.359%
16,CC(C)CN(Cc1ccc(O)c(C(=O)O)c1)Cc1ccccn1,-5.995%
17,CCc1nnsc1C(=O)NCC1CN(CC(C)C)CCO1 (stereo not drawn),19.89%
18,N#Cc1ccc(CS(=O)(=O)NC(=O)c2ccc3c(c2)COC3)cc1,-4.05%
19,Cc1cc(F)ccc1S(=O)(=O)NCC(O)c1cccn1C (stereo not drawn),-4.916%
20,COCC1CN(CC2CC2)Cc2nn(C)cc21.O=C(O)C(F)(F)F (stereo not drawn),-11.2%
